Experimental findings from PubChem BioAssay AID2158 (National Center for Advancing Translational Sciences (NCATS), 2009) are described below.

Each structure is given as a SMILES string. Where “and” joins values, the source holds several entries; their conditions need not be identical. Equal entries are not always repeated. Inconclusive results are not listed. Unmarked numbers belong to inactive results. Calls of active or inactive are those of the source. Calls follow the shape of the dose curve; as a rule, active = well fitted inhibition curve with a large enough effect; inconclusive = small, poorly fitted or top-dose-only effect; inactive = no such curve, though single readings can be large or run the other way.
Potency is read from the fitted curve at half-maximal effect.

Chain of Cruzipain (Trypanosoma cruzi) (P25779 123-467 limits assumed): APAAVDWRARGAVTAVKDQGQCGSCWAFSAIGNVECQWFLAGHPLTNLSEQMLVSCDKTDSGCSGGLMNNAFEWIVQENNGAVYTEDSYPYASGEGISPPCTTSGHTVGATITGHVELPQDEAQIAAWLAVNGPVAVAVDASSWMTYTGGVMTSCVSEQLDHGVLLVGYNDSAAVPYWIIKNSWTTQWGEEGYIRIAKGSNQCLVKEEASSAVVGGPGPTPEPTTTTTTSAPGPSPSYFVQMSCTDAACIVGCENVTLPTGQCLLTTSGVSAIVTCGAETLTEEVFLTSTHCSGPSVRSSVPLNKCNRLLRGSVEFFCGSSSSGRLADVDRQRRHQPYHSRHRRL

The assay deals with Cruzipain (Trypanosoma cruzi) (UniProt P25779). Put plainly: Confirmation qHTS Assay for Inhibitors of Cruzain. Also: nearly all actives have a fitted effect of over 40% in size.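 As to activity change, negative = inhibition: plate controls were uninhibited enzyme control for no effect and buffer wells lacking enzyme for full effect.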 The settings on record: purified cruzain, Z-FR-AMC fluorescence, 0.01% Triton. The essentials:
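Purified cruzain, 1.5 nM, pre-incubated 15 min at room temperature with compound in 100 mM sodium acetate pH 5.5, 5 mM DTT, 0.01% Triton X-100. Then 2 uM Z-FR-AMC added; AMC fluorescence (ex 360/em 450 nm) increase over 60 s gave reaction progress.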
For orientation: qHTS replaces the single test concentration by a dilution series.
In the case of `COc1ccccc1OCCCn1c(CCNC(=O)C2CCCCC2)nc2ccccc21`, the Potency was 0.708 µM (active).
Regarding `C=CCNC(=O)c1ccc2nc(-c3ccco3)c(-c3ccco3)nc2c1`, the Potency is 15.8 µM (active).
As for `CC(C)CCNC(=O)Cn1c(SCc2cccc(F)c2)nc2ccncc21`, the Potency is 14.1 µM (active).
The same measure, in the same setting: the value for `N#Cc1c(N2CCOCC2)nc(-c2ccco2)c2c1CCCC2` was 3.98 µM (active).
On the same count and under the same terms, the value for `O=C(/C=C/c1ccc2c(c1)OCO2)Nc1ccc(-n2nncc2-c2ccccc2)cc1` was 2.51 µM (active).
For the compound `COc1cccc2c1[C@@H]1CN(CCCCn3c(=O)[nH]c4c(sc5ncc(-c6ccccc6)nc54)c3=O)C[C@@H]1CO2`, the Potency was 15.8 µM (active).
Take `CC(C)(C)c1ccc(OCCn2c(CCNC(=O)C3CCCCC3)nc3ccccc32)cc1`: the Potency was 6.31 µM (active).
Turning to `O=C(NNC(=O)c1cc2ccccc2[nH]1)OCc1ccccc1`, the activity change, negative = inhibition was 2.31%.
Still for that read-out and setting: the value for `CCc1ccc2[nH]c(=O)c(CN(Cc3cccs3)Cc3nnnn3Cc3ccccc3)cc2c1` was -18.5%.
On the same count and under the same terms, the value for `COCC(C)NC(=O)Cn1c(SCc2ccccc2)nc2ccccc21` (stereo not drawn) was -6.96%.
As for `COc1cc(C(=O)COC(=O)CNC(=O)C2CCCCC2)cc(OC)c1OC`, the Potency is 7.94 µM (active).
`CCOC(=O)CNc1nc(C#N)nc(N2CCOCC2)n1`: the Potency was 4.47 µM (active) and 6.31 µM (active).
As to `COc1cccc(C)c1NC(=O)C(OC(=O)CNC(=O)c1ccccc1)c1ccccc1` (stereo not drawn), the Potency is 25.1 µM (active).
Take `O=C(NCCCc1nc2ccccc2n1CCOc1ccccc1)C1CCCCC1`: the activity change, negative = inhibition is -11.7%.
Take `Cc1cc(OCCCn2c(CCNC(=O)C3CCCCC3)nc3ccccc32)ccc1Cl`: the Potency was 1.12 µM (active).
On the same count and under the same terms, the value for `CCC(C)[C@@H](NC(=O)OC(C)(C)C)c1nnc(S(=O)(=O)Cc2cccc(C)c2)o1` (stereo partly drawn) was 14.1 µM (active).
Turning to `O=C(Cn1c2ccccc2c(=O)c2ccccc21)Nc1cccc(F)c1`, the activity change, negative = inhibition was -8.37%.
Regarding `O=C(O)Cc1nnc(-c2cc3ccccc3[nH]2)s1`, the activity change, negative = inhibition is 10.6%.
Still for that read-out and setting: the value for `CCOC(=O)[C@H](CCc1ccccc1)N[C@@H](C)C(=O)N1[C@H](C(=O)O)C[C@H]2CCCC[C@@H]21` was 0.349%.
Regarding `Cc1cc(OCCn2c(CCNC(=O)C3CCCCC3)nc3ccccc32)ccc1Cl`, the Potency was 1 µM (active).
The same measure, in the same setting: the figure for `CCOc1nc(C#N)nc(N2CCCCC2)n1` is 2.51 µM (active) and 3.55 µM (active).
Take `Cc1ccccc1OCC(=O)NCC(=O)OCc1ccc2ccccc2c1`: the activity change, negative = inhibition was -17.8%.
Take `COc1nc(C#N)nc(N(C)C)n1`: the Potency was 6.31 µM (active) and 7.94 µM (active).
With `O=C(CNC(=O)C(c1ccccc1)c1ccccc1)OCC(=O)c1ccc2ccccc2c1`, the activity change, negative = inhibition was 28.2%.
The same measure, in the same setting: the value for `c1ccc(CNCc2nnc(-c3cc4ccccc4[nH]3)s2)cc1` was -7.37%.
Turning to `O=C(N/N=C\c1ccccc1O)c1ccccc1O`, the activity change, negative = inhibition was -9.61%.
For `COc1ccc(C(=O)COC(=O)CNC(=O)C2CCCCC2)c(OC)c1`, the Potency was 14.1 µM (active).
For `N#CCSc1nc2scc(-c3cccs3)c2c(=O)n1CCc1ccccc1`, the activity change, negative = inhibition is -7.68%.
For the compound `O=C(CNC(=O)c1ccc(Cl)cc1Cl)OC(C(=O)Nc1cc(C(F)(F)F)ccc1Cl)c1ccccc1` (stereo not drawn), the Potency was 7.08 µM (active).
With `O=C(CNC(=O)C1CCCCC1)OCC(=O)c1ccccc1`, the Potency was 6.31 µM (active).
On to `Cc1ccc(C(=O)NCC(=O)OCC(=O)c2ccc3ccccc3c2)cc1`, for which the Potency is 12.6 µM (active).
Turning to `COc1ccc(OCCn2c(CCNC(=O)C3CCCCC3)nc3ccccc32)cc1`, the Potency is 1.12 µM (active).
As for `Cc1ccc(S(=O)(=O)NC(N)=NCCC[C@@H](NC(=O)CNC(=O)c2ccccc2)C(=O)Nc2cc(C(F)(F)F)ccc2Cl)cc1`, the activity change, negative = inhibition was -20%.
On to `Cc1cc2c(C)cc(=O)oc2c2c1NCCC2`, for which the activity change, negative = inhibition is -19.4%.
Regarding `CC(C)(C)c1ccc(Nc2nc(C#N)nc(NC3CCCC3)n2)cc1`, the Potency is 3.55 µM (active).
Consider `COc1ccc(OC)c(NC(=O)C(OC(=O)CNC(=O)c2ccccc2)c2ccccc2)c1` (stereo not drawn), for which the Potency was 11.2 µM (active).
For the compound `CC(C)(C)OC(=O)NCC(=O)NNC(=O)C(C(=O)OCc1ccccc1)c1ccccc1` (stereo not drawn), the activity change, negative = inhibition is -3.79%.
Same read-out and setting: the figure for `COc1ccccc1N1CCN(C(=O)CN(c2ccccc2OC)S(=O)(=O)c2ccccc2)CC1` is -10.1%.
